Assay outcomes: PubChem, National Center for Advancing Translational Sciences (NCATS)
Sampled rows, rich in hits. Any-hit rate of the full collection: about 6.2%.
FMDV inh = antivirals against foot and mouth disease virus. FMDV antiviral cell-based qHTS. Potency, µM (doses to about 57.9 µM), for inactives: at the top dose activity change, negative = inhibition, actives largely listed as inhibitors. hit rate 1.2% among 410,000. AID 1159524; calls by dose curve; tested in HEK293T cells; also: read-out not given here; potency is read from the fitted curve at half-maximal effect; nearly all actives have a fitted effect of over 45% in size
Lassa entry inh = inhibitors of Lassa virus binding or cell entry; Lassa virus pseudotype entry inhibition, cell reporter; Potency, µM (highest dose often 37.9 µM), for inactives: at the top dose activity change, negative = inhibition, actives largely listed as inhibitors; hit rate 1.2% among 300,000; AID 540256; calls by dose curve; tested in HEK293 cells; also: potency is read from the fitted curve at half-maximal effect; nearly all actives have a fitted effect of over 50% in size
HCMV antiviral = blocks human cytomegalovirus replication; hit rate 4.5% among 410,000; AID 1259415; HFF cells, HCMV-luciferase reporter, 72 h; active compounds read low; activity change, negative = inhibition, % at 57.5 µM; in the data active = activity change below about -60%; inconclusive = no clear call, values can overlap the other calls; inactive = above about -39%
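HFF cells seeded 16 h at 37C, treated with compounds, infected with luciferase-reporter HCMV at MOI 1 PFU/cell; luciferase read at 72 h post infection, normalized to buffer-only and Salinomycin controls.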
Marburg entry inh = inhibitors of Marburg virus binding or cell entry. Marburg virus pseudotyped entry inhibition, cell reporter. Potency, µM (doses to about 37.8 µM), without a hit: at the top dose activity change, negative = inhibition, hits mostly inhibitors. hit rate 1.8% among 300,000; calls by dose curve; tested in HEK293 cells; also: potency is read from the fitted curve at half-maximal effect
An asterisk follows results filed as active; ? = inconclusive; nt = no result shown; ! = repeats disagree; [ ] = dose if it differs, or a comment. % is scaled to controls: 0 for no effect and ±100 for the full control effect.

SMILES	FMDV inh	Lassa entry inh	HCMV antiviral	Marburg entry inh
COc1ccc(/C=C2\SC(=S)N(C(C(=O)O)c3ccccc3)C2=O)c(OC)c1 (stereo not drawn)	3%	nt	-19	nt
CNC(=O)C1CC(=O)N(CCc2ccc(C)cc2)C1 (stereo not drawn)	14%	5%[46.1 µM]	-69*	?
Cc1ccc2[nH]c3c(N4CCc5ccccc5C4)ncnc3c2c1	?	?	-67*	6.3µM*
Cc1cccc(NC(=O)CCc2nc3sc4c(c3c(=O)[nH]2)CCCC4)c1	5%	?	9	?
COc1cc(OC)c(S(=O)(=O)Nc2ccc(C)cn2)cc1NC(C)=O	25%	-11%	-19	-6%
CC(=O)c1cccc(NC(=O)C(C)OC(=O)CCn2c(C)csc2=O)c1 (stereo not drawn)	-13%	nt	0	nt
Nc1c2c(nc3sc4c(c13)CCCCC4)CCCC2	-5%	?	-71*	?
COc1ccc(CNC(=O)CCc2nc3cccnc3n2Cc2ccccc2)cc1	-4%	17%[46.1 µM]	12	9%[46.1 µM]
CCc1ccc(NC(=O)c2cnc(N3CCN(c4ccccn4)CC3)c3ccccc23)cc1	11µM*	?	-19	?
O=C1N=C(N2CCC(Cc3ccccc3)CC2)S/C1=C/c1cn[nH]c1-c1ccccc1	?	?	-17	10µM*
O=C(COc1ccccc1Cl)NCC1(N2CCOCC2)CCCCC1	-23%	12%[46.1 µM]	-100*	-24%[46.1 µM]
Fc1cccc(Cl)c1Cn1nnc2c(N3CCC4(CC3)OCCO4)ncnc21	?	5%	-18	-1%[46.1 µM]
Cc1ccc(C)c(NC(=O)c2cc(-c3ccccc3)nn2-c2ccccc2)c1	?	?	?	11µM*
CCOc1ccc(N/C=C/C(=O)c2ccccc2)c([N+](=O)[O-])c1	-85%	1.1µM*	1	?
CCN(CC)C(=O)c1nn(-c2ccccc2)c2c1C1CCC2(C)C1(C)C (stereo not drawn)	-24%	?	-95*	?
CSc1nc(-c2ccc(Cl)cc2)c(C#N)c(=O)[nH]1	-13%	-17%	-76*	12%[46.1 µM]
CCN(C(=O)c1cnc(N2CCN(c3ncccn3)CC2)c2ccccc12)c1cccc(Cl)c1	20µM*	?	-85*	?
Cc1ccccc1OCC(=O)Nc1ccccc1C(=O)N1CCCCC1	32%	13%	20	9%
O=C1CCCc2nc(N3CCN(C(c4ccccc4)c4ccccc4)CC3)ncc21	22µM*	?	11	?
O=C(N/N=C/c1cc([N+](=O)[O-])ccc1O)c1ccc(COc2ccc3c(c2)CCC3)o1	?	?	-96*	?
CC(C)C[C@H](NC(=O)[C@H](Cc1ccccc1)NC(=O)c1cnccn1)B(O)O	nt	nt	-99*	nt
O=C(O)c1cc2ccccc2[nH]1	-10%	nt	5	nt
N#C/C(=N\Nc1cccc([N+](=O)[O-])c1)C(=O)c1ccc(Br)cc1	?	nt	-101*	?
CC(Oc1cc2oc(=O)c3c(c2cc1Cl)CCC3)C(=O)NC1CC(C)(C)NC(C)(C)C1 (stereo not drawn)	29%	nt	-10	nt
CC(=O)N1c2c(cc(Br)cc2S(=O)(=O)N2CCN(c3cc(C)ccc3C)CC2)CC1C (stereo not drawn)	0%	?	-33	-14%[46.1 µM]
SMILES	FMDV inh	Lassa entry inh	HCMV antiviral	Marburg entry inh
Cc1ccc(-n2cc(-c3ccc([N+](=O)[O-])cc3)[nH]c2=S)c(C)c1	-15%	0%	-64*	0%
Cc1ccc2nc(NC(=O)c3cccc(-c4cc5ccccc5oc4=O)c3)sc2c1	nt	?	-89*	?
Cc1ccc2c(CNCc3cccs3)c(C(=O)O)n(Cc3ccc(F)cc3)c2c1	-4%	?	-102*	nt
CCOc1ccc(CCNC(=O)c2ccc(CNS(=O)(=O)c3ccccc3)cc2)cc1OCC	28µM*	-16%	-72*	?
CCOC(=O)c1cnc(-n2nc(C)cc2C)nc1NC	46%	10%	-8	-7%
O=C(NCCN1CCN(c2cccc(Cl)c2)CC1)c1ccc(CSc2nc3ccncc3[nH]2)cc1	-22%	?	-79*	?
Cc1ccnc(NC(=O)CS(=O)(=O)c2ccccc2)c1	56%	19%[46.1 µM]	15	?
O=S(=O)(c1ccccc1)N1N=C(c2ccccc2)CC1c1ccccc1 (stereo not drawn)	-22%	0%	-74*	?
COC(=O)c1c(NC(=O)c2cc3nc(-c4ccc(OC)cc4)cc(C(F)(F)F)n3n2)sc2c1CCCC2	-2%	24%[46.1 µM]	3	nt
COCCC1CCCCN1C(=O)c1ccc(OC)c(OC2CCN(C(C)=O)CC2)c1 (stereo not drawn)	-6%	-2%	1	6%
COc1cccc(NC(=O)CSc2ccc(-c3ccco3)nn2)c1	-14%	-20%	-25	-29%
CN(CC(=O)Nc1ccccc1)CC(=O)Nc1ccccc1Cl	22%	nt	-16	nt
CCOc1ccc2nc(NS(=O)(=O)c3ccc4c(c3)n(C)c(=O)n4C)sc2c1	96%	-8%	17	5%
Cc1c(CCNS(=O)(=O)c2ccccc2)sc2nc(-c3ccc(Cl)cc3)nn12	-27%	?	-75*	nt
CCOC1=C2[C@@H](CN(S(=O)(=O)c3ccc(C)cc3)[C@H]2c2ccccc2)[C@H]2C(=O)N(Cc3ccccc3)C(=O)[C@H]2C1	-10%	nt	4	nt
COc1ccc2cc(/C=N/NC(=O)c3ccc(CN(c4cccc(Cl)c4Cl)S(C)(=O)=O)cc3)c(Cl)nc2c1	?	?	37	0.56µM*
CC(=O)c1ccc(N2CCN(C(=O)C3CCN(S(=O)(=O)c4ccc5c(c4)CC(C)N5C(C)=O)CC3)CC2)cc1 (stereo not drawn)	-29%	nt	12	nt
COc1ccc(-c2cc(C(=O)N/N=C/c3cccnc3)c3ccccc3n2)cc1	6%	10µM*	?	?
CCOc1ccc(Nc2nc(N)nc(CSC(=S)N3CCOCC3)n2)cc1	13%	nt	26	nt
Cc1ccc(NC(=O)C2CCN(c3ncnc4sc(C)c(C)c34)CC2)cc1S(=O)(=O)N(C)C	?	-17%	?	?
COc1ccc(N2CCN(C(=O)CCNC(=O)Cn3ccc4ccccc4c3=O)CC2)cc1	0%	nt	11	nt
CC(NC(=O)C1CCN(S(=O)(=O)c2cccc3cccnc23)CC1)c1ccccc1 (stereo not drawn)	-4%	nt	15	nt
CC(=O)c1cccc(NC(=O)c2ccc(S(=O)(=O)N3CCCCC3)cc2)c1	?	-1%	?	?
CCOc1cc(/C=N/NC(=O)c2ccccc2-n2cccc2)ccc1O	-16%	nt	-13	nt
O=C1/C(=C\c2cccnc2)CCc2ccccc21	-16%	0%	?	9%
